Measured values reported in PubChem BioAssay.
The source made the active and inactive calls. How the calls were made is not given here.

Molecular target: Pantothenate synthetase (Mycobacterium tuberculosis (strain ATCC 25618 / H37Rv)) (UniProt P9WIL5)
Test: Recombinant Mtb pantothenate synthetase (PanC) inhibitors, coupled enzyme, confirmatory (AID 375);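 further: 0% = full reaction with vehicle and 100% = no enzyme background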
Conditions: coupled enzyme assay; at 10 µM, active compounds read high

Sequence of Pantothenate synthetase (Mycobacterium tuberculosis (strain ATCC 25618 / H37Rv)) (P9WIL5 whole entry, looked up): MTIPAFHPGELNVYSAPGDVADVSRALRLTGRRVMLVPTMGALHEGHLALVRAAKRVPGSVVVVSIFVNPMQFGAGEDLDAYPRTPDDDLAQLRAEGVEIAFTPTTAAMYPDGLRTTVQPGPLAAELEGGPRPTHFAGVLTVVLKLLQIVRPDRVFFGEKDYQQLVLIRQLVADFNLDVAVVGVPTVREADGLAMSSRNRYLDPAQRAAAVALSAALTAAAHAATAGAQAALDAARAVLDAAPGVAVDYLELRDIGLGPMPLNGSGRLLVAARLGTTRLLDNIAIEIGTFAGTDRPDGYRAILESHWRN

Compound	inhibition
COc1ccc(C2=NO[C@@H]3C(=O)N(c4ccc5c(c4)OCCO5)C(=O)[C@H]23)cc1OC	3% (inactive)
Cc1cc2cc(CCNC(=O)CC(C)C)c(=O)[nH]c2cc1C	9% (inactive)
O=C(CCNS(=O)(=O)c1ccc(Br)s1)N1CCCCC1	0% (inactive)
COc1ccc(S(=O)(=O)Nc2ccccc2OC)cc1C	2% (inactive)
Cc1ccnc(NC(=O)C2CCC(CNc3c(N4CCCC4)c(=O)c3=O)CC2)c1 (stereo not given)	0% (inactive)
CCOC(=O)N1CCC(N2CC34C=CC(O3)C(C(=O)O)C4C2=O)CC1 (stereo not given)	0% (inactive)
CCn1cc(C(=O)O)c(=O)c2cc(F)c(N3CCNCC3)cc21	0% (inactive)
O=C1c2ccccc2C(Nc2ccc3nc(-c4cccnc4)[nH]c3c2)N1Cc1ccco1 (stereo not given)	0% (inactive)
CC(=O)OCC1=C(C(=O)O)N2C(=O)[C@@H](NC(=O)Cc3cccs3)[C@H]2SC1	0% (inactive)
COc1cccc(C(=O)Nc2c(C(N)=O)oc3ccccc23)c1	0% (inactive)
CCCn1c(O)c(CN2CCCC(C)C2)c(C)c(C#N)c1=O (stereo not given)	10% (inactive)
Cc1ccc(N2C(=O)c3oc4ccccc4c(=O)c3C2c2cccc(O)c2)nc1 (stereo not given)	0% (inactive)
CCOc1ccccc1N(C(=O)Cn1nnnc1-c1ccc(C)o1)C(CC)C(=O)NC(C)(C)C (stereo not given)	0% (inactive)
CCCc1ccccc1OCCNC(C)=O	3% (inactive)
O=C(OCc1ccc2c(c1)OCO2)c1ccc(S(=O)(=O)N2CCCCC2)cc1	0% (inactive)
O=C(Nc1cccc(F)c1)c1ccc2c(c1)OCO2	2% (inactive)
COc1cccc(NC(=O)N(Cc2ccco2)C(C)c2cccs2)c1 (stereo not given)	2% (inactive)
O=C(Cn1ncc2c(=O)oc3ccccc3c21)NCC1CCCO1 (stereo not given)	4% (inactive)
Cc1cc(=O)n(C)c(=O)n1CCCCCN1CCCC1	0% (inactive)
O=C(O)C1CC(=O)N(CCOc2ccccc2)C1 (stereo not given)	8% (inactive)

Compound	inhibition
COCc1cc(C)c2c(N)c(C#N)sc2n1	1% (inactive)
O=C(Cn1c(=O)[nH]n(-c2ccccc2)c1=O)N1CCCc2ccccc21	0% (inactive)
O=C(CCCc1cccs1)Nc1nc2c(s1)CCCC2	2% (inactive)
c1ccc(-c2cc(-c3nc(-c4ccccn4)no3)c3ccccc3n2)cc1	0% (inactive)
Cc1cccc(C(OC(=O)c2ccco2)C(=O)NCc2ccccc2)n1 (stereo not given)	4% (inactive)
O=C(O)C1CC=CCC1C(=O)Nc1cc(Cl)ccc1Cl (stereo not given)	1% (inactive)
Cc1cc(C)nc(NS(=O)(=O)c2ccc(N)cc2)n1	0% (inactive)
CCCN(CCO)Cc1cccc(Br)c1	3% (inactive)
O=C(Nc1nnc(C2CCCC2)s1)C1CCN(S(=O)(=O)c2ccc(Cl)cc2)CC1	0% (inactive)
COc1nc2ccc(C)cc2cc1-c1noc(-c2cccnc2)n1	4% (inactive)
Nc1c(C(=O)NCCN2CCOCC2)c2nc3ccccc3nc2n1-c1ccc2c(c1)OCO2	1% (inactive)
CC(=O)N1CCN(S(=O)(=O)c2ccc(S(=O)(=O)NCC(C)C)cc2)CC1	5% (inactive)
CCNC(=O)C1CC(=O)N(Cc2ccc3c(c2)OCO3)C(=Nc2ccc(OCC)cc2)S1 (stereo not given)	0% (inactive)
COCC(=O)Nc1sc2c(c1C(=O)OC)CCC(C)C2 (stereo not given)	6% (inactive)
Cc1cccc(NC(=O)c2cc(NC(=O)c3ccco3)ccc2N2CCCCC2)c1	2% (inactive)
CCCC(=O)Nc1ccc(NC(=O)c2cccs2)cn1	5% (inactive)
O=C(NCc1ccc2c(c1)OCO2)c1cc2n(n1)C(C(F)(F)F)CC(c1ccc3c(c1)OCO3)N2 (stereo not given)	0% (inactive)
COc1ccccc1CC(=O)NCc1ccc2c(c1)OCO2	0% (inactive)
O=C(Cn1c(=O)[nH]c2ccsc2c1=O)N1CCN(c2ccc(F)cc2)CC1	0% (inactive)
COc1cc(NC(=O)C2CC(c3cccc(OC)c3OC)=NO2)cc(OC)c1OC (stereo not given)	0% (inactive)
